Shown are actives, neighbours in structure and some others; about 21% of the full set was active somewhere.
CHX counter: counter-screen for Shiga toxin inhibitors: cycloheximide protein synthesis inhibition. AID 2314. cell reporter, cycloheximide protein synthesis inhibition counterscreen. max response, %. actives 12% (n = 300,000); in the data active = max response mostly above about 13%, no sharp cut-off; inactive = mostly below about 14%; also: read at 38.3 µM for the half of the compounds with a filed dose; 0% is about no effect
Pf growth 96h: inhibits malaria parasite growth, 96 h. actives 6.9% (n = 320,000). Potency, µM (titrated, usually from 28.7 µM), without a hit: at the top dose activity change, negative = inhibition, hits mostly inhibitors. P. falciparum luciferase reporter growth, 96 h; also: potency is read from the fitted curve at half-maximal effect; % is scaled to controls: 0 for no effect and ±100 for the full control effect
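Luminescence readout: decreased luciferase signal marks inhibited growth of reporter-expressing P. falciparum in infected red cells (2% hematocrit, 0.05% parasitemia final), exposed to compound two generations (96 h, 37 C, 5% CO2).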
Pf growth 48h: P. falciparum growth inhibition at 48 hours (one generation). P. falciparum luciferase growth in erythrocytes, 48 h. Potency, µM (top dose mostly 28.7 µM), without a hit: top-dose activity change, negative = inhibition, hits mostly inhibitors. actives 5.9% (n = 310,000). AID 504832; also: potency is read from the fitted curve at half-maximal effect; % is scaled to controls: 0 for no effect and ±100 for the full control effect
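Luciferase-expressing parasites in RBCs, 2% Hct / 0.1% parasitemia final; RPMI 1640 + 0.5% Albumax; 37 C, 5% CO2, one generation; luminescence read-out, lower signal = inhibition.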
HCV inhibitor: blocks hepatitis C virus | Huh7.5.1 HCVcc-Cre infection, luciferase reporter, 44 h | Potency, µM (highest dose often 41.8 µM), inactives show at the highest dose activity change, negative = inhibition, most hits filed as inhibitors | actives 3.4% (n = 340,000); also: potency is read from the fitted curve at half-maximal effect; % is scaled to controls: 0 for no effect and ±100 for the full control effect
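Antiviral activity was scored by luciferase reporter output from cells infected with HCVcc-Cre (~0.5 moi) in presence of compound, 44 h infection period, cells seeded 1,000/well 4 h prior.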
AMA1 RON2 block: AMA1-RON2 (P. falciparum) interaction inhibition | AlphaScreen AMA1-biotinylated RON2 peptide binding | actives 0.2% (n = 360,000) | Potency, µM (doses to about 58.2 µM), for inactives: at the highest dose activity change, negative = inhibition, actives largely listed as inhibitors;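 also: potency is read from the fitted curve at half-maximal effect; 0% = vehicle wells and -100% = peptide control; nearly all actives have a fitted effect of over 45% in size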
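AMA1 (3D7) with his tag at 25 nM final met compounds first, then biotinylated RON2 peptide at 25 nM; detection used donor plus acceptor beads, 10 µg/mL apiece, read by AlphaScreen after 30 min at room temperature.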
Shiga toxin inh: inhibitors of Shiga toxin in Vero cells; Vero cells, Shiga toxin protein synthesis inhibition reporter; actives 9.2% (n = 290,000); inhibition, % at 38.7 µM; in the data active = inhibition mostly above about 28%, no sharp cut-off; inactive = mostly below about 43%; also: 0% is about no effect
Numbers without * were called inactive; i = inactive; ? = inconclusive; · = no result given; [ ] = remark or other dose. Unless noted, calls follow the shape of the dose curve; as a rule, active = well fitted curve in the direction sought with a large enough effect; inconclusive = small, poorly fitted or top-dose-only effect, or another doubt; inactive = no such curve, though single readings can be large; an effect the other way counts as inactive or inconclusive.

SMILES	CHX counter	Pf growth 96h	Pf growth 48h	HCV inhibitor	AMA1 RON2 block	Shiga toxin inh
Nn1c(SCc2cccc(Br)c2)nnc1-c1cccnc1	-2	7%	1%	6%	1%	17
Cc1ccc(CSc2ccc(-c3ccco3)nn2)cc1	12	30%	159%	1%	-1%	21
COc1ccc(CCC(=O)OCC(=O)NC2CCCC2)cc1OC	·	·	·	·	-7%	·
COc1ccccc1OCC(=O)NCCSCc1cccc(Cl)c1	-4	12µM*	11%	-28%	-27%	-11
CCSc1nc2ccccc2c(=O)n1CCc1ccc(OC)c(OC)c1	-2	-8%	-19%	?	-8%	2
COc1ccc2cc(C(c3nnnn3C(C)(C)C)N3CCc4ccccc4C3)c(=O)[nH]c2c1 (configuration not stated)	-2	?	?	?	·	-3
NNc1nc(Nc2ccc([N+](=O)[O-])cc2)nc(N2CCCCCC2)n1	1	69%	4.1µM*	-14%	112%	-6
CSc1ccc(/C=C/C(=O)c2c(O)cc(C)oc2=O)cc1	37*	?	?	9%	84%	52*
Cc1csc(=O)n1CC(=O)OC(C)C(=O)Nc1cccc(Cl)c1 (configuration not stated)	·	27%	38%	12%	-18%	·
COc1ccc(CS(=O)(=O)c2nc(C)cc(C)c2S(C)(=O)=O)cc1	6	39%	i	-12%	9%	31
COc1cccc(N2CCN(C(=O)c3cc4c(=O)n(Cc5ccccc5)ccc4nc3C)CC2)c1	21	-10%	?	-24%	-14%	-5
O=C(NCc1cccc(C(F)(F)F)c1)c1ccc2nc([C@@H]3O[C@H](CO)[C@@H](O)[C@H]3O)[nH]c2c1	·	·	·	·	-4%	·
O=C(O)C(O)(c1ccccc1)C1CCCCC1 (configuration not stated)	3	?	-2%	16%	-3%	-7
NC(=O)C1(Nc2ccc(-c3ccc(Br)cc3)cc2)CCCC1	·	·	·	-7%	-9%	·
c1ccc(CCN(Cc2ccccc2)C2CCN(C3CCCC3)CC2)cc1	-2	?	?	-10%	-8%	-5
O=C(O)c1ccccc1C(c1ccccc1)c1ccccc1O (configuration not stated)	·	·	·	-12%	-1%	·
COc1cc(NC(=O)c2ccco2)c(C(=O)OCC(=O)c2c[nH]c3ccccc23)cc1OC	0	2.3µM*	4.1µM*	?	-3%	18
CCCCn1c(SCC(=O)N2CCC(C)CC2)nc2ccsc2c1=O	10	-44%	12µM*	-27%	25%	-7
Cc1c(C(=O)N/N=C/c2ccncc2)nnn1-c1nonc1N	·	11%	13%	3%	32%	·
COc1ccc(N2CCN(C(=O)COC(=O)CNC(=O)c3cccc(OC(F)F)c3)CC2)cc1	·	-8%	13%	14%	3%	·
O=C(OCC(=O)c1ccccc1Br)c1ccccn1	-1	8.3µM*	20%	13%	?	4
CNC(=O)N/N=C(\N)c1ccccn1	19*	68%	58%	10%	122%	37
CCC(=O)Nc1ccc(Br)cn1	11	7%	7%	10%	-6%	-5
Cc1ccc(Sc2ccc(NC(=O)CCN3C(=O)NC4(CCCC4)C3=O)cc2)c(C)c1	·	-19%	?	4µM*	-10%	·
CN(C)c1ccc(CNC(=O)CCNS(=O)(=O)c2cc(Br)cnc2N)cc1	-2	36%	12%	5%	-6%	-11
SMILES	CHX counter	Pf growth 96h	Pf growth 48h	HCV inhibitor	AMA1 RON2 block	Shiga toxin inh
CCC(C)(C)n1nnnc1C(C(C)C)N(CCN1CCOCC1)Cc1cc2cccc(C)c2[nH]c1=O (configuration not stated)	-6	13µM*	·	-1%	26%	-5
Cc1cc(NC(=O)/C=C/C(=O)N(CC(=O)NC2CCCC2)c2cccc3ccccc23)no1	-6	1%	10µM*	4%	18%	0
C=CCOc1ccc(C2C(C#N)=C(N)N(Nc3ccccc3)C3=C2C(=O)CC(C)(C)C3)cc1OC (configuration not stated)	5	8.3µM*	8.3µM*	?	-3%	4
CC[N+](C)(CC)CCCOC(=O)C(O)(c1ccccc1)C1CCCCC1 (configuration not stated)	-3	-10%	4.1µM*	8%	10%	-2
CN(C(=O)c1cccc(NC(=O)Cc2ccc(NC(=O)C3CCN(C(=O)C4CC4)CC3)cc2)c1)C1CCCC1	·	·	·	6%	-1%	·
CCCC(=O)Nc1ccc(NC(=O)Cc2ccccc2)cn1	-1	·	11%	18%	6%	-8
COc1cccc(C(=O)NCC(=O)N2CCC(C)CC2)c1	25*	74%	76%	5%	5%	35
Cc1nc2ccccc2c(=O)n1/N=C/c1ccccc1Cl	33*	67%	68%	-29%	6%	72*
CN1C[C@@H]2[C@@H]3C(=O)N(C)C(=O)[C@@H]3[C@](Cc3ccccc3)(C1=O)N2C(=O)c1ccccc1	·	·	·	13%	14%	·
C/C(=N\NC(=O)Cc1ccc(F)cc1)c1ccc(O)cc1	8	10%	-4%	0%	-1%	-8
CCCCCCc1ccc(N2C[C@H](Cc3ccccc3)[C@@H](CC(=O)NCc3ccc(OC)cc3)C2=O)cc1	1	?	-63%	2.8µM*	-6%	-6
CC1=C(C(=O)N(C(C)C)C(C)C)CC(CC(=O)NCCN2CCOCC2)C(=O)N1CCCN1CCCC1=O (configuration not stated)	·	·	·	·	14%	·
CN(Cc1ccccc1)CC(O)COc1ccc(CNCCc2cccnc2)cc1 (configuration not stated)	-1	1%	5.2µM*	?	5%	-19
Cc1cccc(NC(=O)CN2CCOCC2)c1C	2	6%	68%	19%	0%	11
Cc1cccc(-n2ncc3c(NCc4ccccn4)ncnc32)c1	29*	-1%	74%	?	12%	70*
O=C(COc1ccc(F)cc1)Nc1ccccc1N1CCOCC1	·	?	-26%	-8%	6%	·
Cc1cc(C)n(-c2cc(N3CCN(C(=O)c4cccc(Br)c4)CC3)ccc2[N+](=O)[O-])n1	17	9.3µM*	?	?	-19%	-8
CN(Cc1ccccc1)CC(O)COc1ccc(CNCCc2ccncc2)cc1 (configuration not stated)	0	-47%	5.2µM*	13µM*	0%	17
Cc1ccc(S(=O)(=O)c2nc(Nc3ccccc3)sc2Cl)cc1	1	0%	7%	11µM*	-9%	-10

High-throughput results (PubChem BioAssay)
